# NCOA2 inhibitor – human SRC2 (NCOA2) inhibition. inhibition, % at 9 µM. AID 651957. HEK293 GAL4-SRC2 luciferase reporter, luminescence. Q15596. actives 0.17% (n = 370,000);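 active = inhibition above the mean inhibition of all tested compounds plus 3 SD, set per campaign, cut at about 52% in these data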
# NR2F2 inh – blocks human COUP-TFII nuclear receptor; P24468; HEK293T NGFI-A luciferase reporter, luminescence; inhibition, % at 8.6 µM; actives 0.7% (n = 370,000);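 active = inhibition above a per-plate cutoff, mean inhibition of test wells between control levels plus 3 SD, cut at about 38% in these data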;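 also: cells cotransfected with COUP-TFII expression vector driving the NGFI-A reporter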
# Efflux pump mplx – inhibitors of Candida antifungal efflux pumps expressed in yeast. S. cerevisiae Candida pump triplex, Nile Red efflux. inhibition, % at 10 µM. actives 0.44% (n = 330,000). AID 485275;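 active = plate passing quality check with inhibition over a set limit, or well fluorescence over plate mean plus 4 SD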;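 also: Nile Red retained in pooled yeast measured as flow cytometry median fluorescence; higher means more Nile Red kept so more efflux inhibition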
# NR5A2 inv ag – NR5A2 inverse agonism in reporter assay; actives 0.13% (n = 360,000); O00482; inhibition, % at 3.6 µM; HEK293T StAR-luciferase reporter, LRH-1 transfected, 24 h;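 active = inhibition above the mean inhibition of all tested compounds plus 3 SD, cut at about 73% in these data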
# SRC3 inh – human NCOA3 inhibition | Q9Y6Q9 | actives 0.17% (n = 360,000) | AID 588352 | inhibition, % at 3.6 µM | HEK293 GAL4-SRC3 luciferase reporter, luminescence;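 active = inhibition above a per-campaign cutoff, the mean of all compounds plus 3 SD, cut at about 60% in these data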;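 also: higher means less SRC3-driven luciferase light from the GAL4 reporter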
# SRC1 inh – inhibitors of human steroid receptor coactivator 1 (SRC1) | Q15788 | actives 0.12% (n = 360,000) | AID 588354 | inhibition, % at 3.6 µM | HEK293 GAL4-SRC1 luciferase reporter, luminescence;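 active = inhibition above the campaign mean plus 3 SD, with each screening campaign given its own cutoff, cut at about 60% in these data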
# Yeast cmpd fluor – compound fluorescence in yeast efflux pump counter-screen | shares compounds with Efflux pump mplx | S. cerevisiae AD/pABC3, flow cytometry | fluorescence ratio to DMSO, % at 10 µM | actives 4% (n = 1,700) | AID 588517;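 active = fluorescence ratio to DMSO above its plate's cutoff, the plate mean ratio plus 5 SD, cut at about 210% in these data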;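 also: unstained yeast with no Nile Red so the signal is compound autofluorescence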
# CaMdr1 efflux inh – inhibitors of Candida albicans Mdr1 efflux pump | shares compounds with Efflux pump mplx | S. cerevisiae AD/CaMDR1, Nile Red efflux, flow cytometry | inhibition, % at 10 µM | actives 1% (n = 1,700); in the data active = inhibition above about 26%;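 also: higher means more Nile Red retained so more efflux inhibition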
# Cdr2 pump inh – inhibitors of Candida albicans Cdr2 efflux pump. shares compounds with Efflux pump mplx. AID 588520. Nile Red retention ratio vs DMSO, % at 10 µM. S. cerevisiae AD/CaCDR2, Nile Red retention, flow cytometry. actives 4% (n = 1,700); in the data active = Nile Red retention ratio vs DMSO above about 190%;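 also: higher ratio means more blocking of Cdr2 efflux of the dye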
# Cdr1 pump inh – blocks the Candida albicans Cdr1 efflux pump in yeast; S. cerevisiae AD/CaCDR1, Nile Red efflux, flow cytometry; actives 1% (n = 1,700); shares compounds with Efflux pump mplx; AID 588522; inhibition, % at 10 µM;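 active = inhibition above the screen-wide mean plus twice its standard deviation, cut at about 32% in these data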
# Numbers stand for hits; - = inactive; . = not tested or not shown. This is a sample that favours compounds with a hit; in the whole collection about 1.2% have one here.
SMILES,NCOA2 inhibitor,NR2F2 inh,Efflux pump mplx,NR5A2 inv ag,SRC3 inh,SRC1 inh,Yeast cmpd fluor,CaMdr1 efflux inh,Cdr2 pump inh,Cdr1 pump inh
CCOc1cc(N2CCOCC2)c(OCC)cc1NC(=O)CCC1CCCC1,-,-,-,-,-,-,.,.,.,.
CCN1CCN(C2=CC3=CC(=C(C#N)C#N)CCC3CC2)CC1 (centres undefined),.,.,.,-,-,-,-,-,203,-
CC1C(=O)N2CCCc3cc(S(=O)(=O)N4CCCCC4)cc1c32 (centres undefined),-,-,0.7,-,-,-,-,-,-,-
COc1cccc(NC(=O)CSc2nnc(Cc3cccs3)n2-c2ccc(C)cc2)c1,-,-,-,-,-,-,-,-,-,-
CC(=O)c1cccc(NC(=O)NNC(=O)c2ccc(Cl)cc2Cl)c1,-,-,-,-,-,-,.,.,.,.
Cc1cc(S(=O)(=O)NCC(c2ccc3c(c2)OCO3)N2CCOCC2)ccc1F (centres undefined),-,-,1.0,-,-,-,-,-,-,-
NS(=O)(=O)c1ccc(NC(=O)CSc2nnc(Cc3cccs3)n2-c2ccccc2)cc1,-,-,-,-,-,-,-,-,-,-
O=C(NC1CCCc2ccccc21)c1cccc(S(=O)(=O)N2CCN(c3ccccc3)CC2)c1 (centres undefined),-,-,1.9,-,-,-,-,-,-,-
CSc1ccccc1OCc1cc(C(=O)NC(C)c2cnn(C)c2)no1 (centres undefined),-,-,-,-,-,-,.,.,.,.
CC(=O)Nc1cccc(-c2csc(Nc3cc(C)ccn3)n2)c1,-,-,-,-,-,-,.,.,.,.
COC(=O)c1nn(-c2ccc(OC)cc2)c(=O)cc1Sc1ccc(C)cc1,-,-,-,-,-,-,.,.,.,.
COc1ccccc1C(=O)COC(=O)/C=C/c1ccccc1,-,-,6.2,-,-,-,-,-,-,-
CCC(c1ccccc1)C(CC)c1cc(O)c(O)c(O)c1 (centres undefined),-,-,.,-,-,-,.,.,.,.
COC(=O)c1nn(-c2ccccc2)c(=O)cc1Sc1ccc(Cl)cc1,-,-,0.6,-,-,-,-,-,-,-
Cc1ccc(-c2csc(=S)n2CC(=O)OCC(=O)NC(C)C(C)C)cc1 (centres undefined),-,-,0.7,-,-,-,-,-,-,-
O=C(NCc1ccco1)/C(=C/C=C\c1ccccc1)NC(=O)c1ccc(Br)o1,-,-,7.6,-,-,-,-,-,-,-
COCCOC(=O)c1c(C)oc2ccc(NS(=O)(=O)c3ccc(F)cc3)cc12,-,-,0.4,-,-,-,-,-,-,-
CN1CCN(C2=CC3=CC(=C(C#N)C#N)CCC3CC2)CC1 (centres undefined),.,.,.,-,-,-,-,-,243,-
Nc1nonc1-n1nnc(C(=O)N/N=C/c2ccc(O)cc2)c1COc1ccc(F)cc1,-,-,-,-,-,-,-,-,-,-
CCSc1nnc(NC(NC(C)=O)(C(F)(F)F)C(F)(F)F)s1,-,-,14,-,-,-,-,-,-,-
CC(NC(=O)c1ccc2c(c1)OCO2)C(c1cccs1)N1CCOCC1 (centres undefined),-,-,-,-,-,-,.,.,.,.
Cn1c(=O)c2[nH]c(CCCCc3nc4ccccc4[nH]3)nc2n(C)c1=O,-,-,.,-,-,-,.,.,.,.
O=C(O)CSC1CC(=O)N(c2ccc(Br)cc2)C1=O (centres undefined),-,-,-,-,-,-,.,.,.,.
CCOc1ccc(NC(=O)CSc2nnnn2-c2ccc(C(N)=O)cc2)cc1,-,-,-,-,-,-,.,.,.,.
COc1ccc(C2C(C#N)=C(N)N(c3ccccc3C#N)C3=C2C(=O)CCC3)cc1CN1CCCC1 (centres undefined),-,-,9.6,-,-,-,-,-,-,-
SMILES,NCOA2 inhibitor,NR2F2 inh,Efflux pump mplx,NR5A2 inv ag,SRC3 inh,SRC1 inh,Yeast cmpd fluor,CaMdr1 efflux inh,Cdr2 pump inh,Cdr1 pump inh
O=C(/C=C/c1ccccc1)OCC(=O)c1c[nH]c2ccccc12,-,-,-,-,-,-,.,.,.,.
O=C(CN1CCCc2ccccc21)N/N=C/c1c(O)ccc2ccccc12,-,-,12.7,-,-,-,-,-,-,-
Cc1ccc(C(=O)COc2ccccc2-c2ccccc2)cc1C,-,-,13,-,-,-,-,-,-,-
CCCCc1ccc(/C=C2\C(=O)c3ccccc3C(O)=C2C(=O)OCC)cc1,.,.,1.1,.,.,.,.,.,.,.
Cn1nc([N+](=O)[O-])nc1N1CCOCC1,-,-,-,-,-,-,.,.,.,.
COc1ccc(CC(=O)Nc2cccc(S(=O)(=O)N3CCCCCC3)c2)cc1OC,-,79,-,-,-,-,.,.,.,.
CCCCC(CC)C1OCC(CN2CCCCC2)O1 (centres undefined),-,-,-,-,-,-,.,.,.,.
COc1cccc2c1C(=O)c1c(O)c3c(c(O)c1C2=O)C[C@@](O)(C(=O)CO)C[C@@H]3O[C@H]1C[C@H](N)[C@@H](O)[C@H](C)O1,.,.,-,89,-,-,.,.,.,.
Cc1ccc(C)c(-c2cc(C(=O)Nc3sc(C)c(C)c3C(N)=O)c3ccccc3n2)c1,-,-,-,-,-,-,-,-,-,-
COc1cccc(/C=C/C(=O)N2CC(C)OC(C)C2)c1OC (centres undefined),-,-,1.7,-,-,-,-,-,-,-
O=C(CSc1ccc(Cl)cc1)Nc1ccc(N2CCN(C(=O)c3ccc(Cl)cc3)CC2)cc1,-,-,-,-,-,-,.,.,.,.
CC(=O)Nc1ccc(S(=O)(=O)N2CCC(C(=O)c3ccc(F)cc3)CC2)cc1,-,-,-,-,-,-,.,.,.,.
COc1cccc(C=NNC(=O)C(C)SC(C)C(=O)NN=Cc2cccc(OC)c2)c1 (centres undefined),-,-,.,-,-,-,.,.,.,.
COc1ccc(NC(=O)Nc2cccc3c2O[C@H](CN(C)C(=O)NC2CCCCC2)[C@@H](C)CN([C@H](C)CO)C3=O)cc1,-,-,-,-,-,-,-,-,-,-
COc1cccc(NC(=O)C(=O)N/N=C/c2cc(C)n(-c3ccc(Cl)c(Cl)c3)c2C)c1,-,-,0.7,-,-,-,-,-,-,-
CCC(C)NC(=S)Nc1ccccc1 (centres undefined),-,-,.,-,-,-,.,.,.,.

# Screening results deposited in PubChem by several laboratories.
